Values joined by “and” are separate entries in the source; they are usually repeats but may differ in a detail not shown here. Equal entries are not always repeated. Records with an inconclusive call do not appear. A number with no mark means an inactive call. The call rests on the fitted dose curve; in most records, active means well fitted curve in the direction sought with a large enough effect; inconclusive means small, poorly fitted or top-dose-only effect, or another doubt; inactive means no such curve, though single readings can be large; an effect the other way counts as inactive or inconclusive. *1 amine or outer side, *2 acyl side, *3 side chain or, on linkers, in order; H or OH if unused. Where a SMILES comes first, the peptide text is derived from it. Bridges are numbered along the chain shown (N, C = ends). [ ]: non-standard residue; d: D form. The star is where a group is joined. ξ: configuration not given here. X10 = NC1=NCCC(C(N[*:1])C(=O)[*:2])N1; ΔAla(3-NHCONH2) = NC(=O)NC=C(N)C(=O)O; ξβ3hOrn = NCCCC(N)CC(=O)*; Dap = NC[CH](N)C(=O)O
Tested on: Tov112D
Experiment: Primary qHTS to identify gynecologic anti-cancer compounds using libraries of approved drugs and bioactive compounds (AID 1345084); further: nearly all actives have a fitted effect of over 55% in size
Conditions: Gynecologic cancer cell panel viability, ATPlite luminescence, 48 h; series mostly up to 57.5 µM; activity change, negative = cytotoxicity: at the top concentration
Procedure, shortened: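 Measured: luminescence after ATPlite addition (15 min, RT). Exposure: 48 h, 37 C, 5% CO2.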
On the % scale 0 is the no-effect control and ±100 the full control effect.

Structure (SMILES) | activity change, negative = cytotoxicity
CC(C(=O)O)c1ccc(/C=C2\CCCCC2=O)cc1 (stereo not given) | 4.76%
O=C(CO)[C@@H](O)[C@H](O)[C@@H](O)CO | 3.04%
CC(=O)N(CC(O)CO)c1c(I)c(C(=O)NCCO)c(I)c(C(=O)NCC(O)CO)c1I (stereo not given) | 5.86%
O=C(O)[C@H](O)[C@@H](O)[C@H](O[C@@H]1O[C@H](CO)[C@H](O)[C@H](O)[C@H]1O)[C@H](O)CO | -5.74%
CCCCC(O)/C=C(C)/C=C/C=C/C(=O)N1CCCC1=O (stereo not given) | -1.16%
Cc1ncc([N+](=O)[O-])n1C | -1.01%
CCCN(CCC)C(=O)C(CCC(=O)OCCCN1CCN(CCOC(=O)Cc2c(C)n(C(=O)c3ccc(Cl)cc3)c3ccc(OC)cc23)CC1)NC(=O)c1ccccc1 (stereo not given) | 15.4%
COC(=O)c1c(Cl)c(Cl)c(C(=O)OC)c(Cl)c1Cl | -2.62% [at 116 µM]
NCCCC(N)CC(=O)NCC1NC(=O)C(CO)NC(=O)C(N)CNC(=O)C(C2CCN=C(N)N2)NC(=O)C(=CNC(N)=O)NC1=O (stereo not drawn) (H-[Dap]S[Dap](ξβ3hOrn)[ΔAla(3-NHCONH2)][X10]; lactam 1-C; configuration not given here) | 4.39% [at 0.462 µM]
CC(NN)c1ccccc1 (stereo not given) | -10.4% [at 25.3 µM]
c1ccc2occc2c1 | 3.93% [at 116 µM]
CCCCCOc1ccc(C2SC(=O)NC2=O)cc1OCC (stereo not given) | 5.77%
CCCc1c2oc(C(=O)O)cc(=O)c2cc2c(=O)cc(C(=O)O)n(CC)c12 | 0.751%
COc1ccc2c(c1)CCCC2=O | 7.6%
Cc1ccc(O)cc1 | -7.03%
CC(CCc1ccc2c(c1)OCO2)NN (stereo not given) | -1.38%
Cc1cc(=O)oc2cc(O[C@@H]3SC[C@@H](O)[C@H](O)[C@H]3O)ccc12 | 6.44%

Tested on: not listed separately
Experiment: Drug repurposing screens with cells derived from glioblastoma tumor samples (AID 1345199); further: nearly all actives have a fitted effect of over 40% in size
Conditions: GBM patient neurospheres viability, ATP luminescence, 48 h; at 45.9 µM (top of the series); tumour line B
Procedure, shortened: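 Primary testing used CD133+ neurospheres from four GBM patients, seven concentrations, 48 h exposure and ATP-based viability; confirmation added three slower-growing patient lines.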

Structure (SMILES) | activity, negative = cell killing
CC(=O)Nc1ccc(S(=O)(=O)Nc2cc(C)on2)cc1 | 4.82%
C[C@H]1NCc2cc(-c3ccc4c(=O)c(C(=O)O)cn(C5CC5)c4c3OC(F)F)ccc21 | 3.7%
COc1ccccc1OCC1CNC(=O)O1 (stereo not given) | -0.636%
CCC(C(=O)NC(=O)NC(C)=O)c1ccccc1 (stereo not given) | -11.4%
Cc1ccccc1C(=O)N1CC/C(=N\OS(=O)(=O)O)c2ccc(Cl)cc21 | -4.66%
CC(C(=O)O)c1ccc(/C=C2\CCCCC2=O)cc1 (stereo not given) | -2.39%
O=C(CO)[C@@H](O)[C@H](O)[C@@H](O)CO | 4.08%
CC(=O)N(CC(O)CO)c1c(I)c(C(=O)NCCO)c(I)c(C(=O)NCC(O)CO)c1I (stereo not given) | -10.8%
CC(NN)c1ccccc1 (stereo not given) | -17.4%
CCCCCOc1ccc(C2SC(=O)NC2=O)cc1OCC (stereo not given) | -6.4%
CCCc1c2oc(C(=O)O)cc(=O)c2cc2c(=O)cc(C(=O)O)n(CC)c12 | -3.36%
Cc1ccc(O)cc1 | -22.9% and -5.16%
CC(CCc1ccc2c(c1)OCO2)NN (stereo not given) | -11.1%

Reference: PubChem BioAssay (NCATS)
